Records with an inconclusive call do not appear. A call without a number means that no potency is given here. The source made the active and inactive calls. Calls come from the whole dose curve; as a rule, active = well fitted curve in the direction sought with a large enough effect; inconclusive = small, poorly fitted or top-dose-only effect, or another doubt; inactive = no such curve, though single readings can be large; an effect the other way counts as inactive or inconclusive.
Columns and labels:
[1] = qHTS of pediatric cancer cell lines to identify multiple opportunities for drug repurposing: Primary screen for NB1643 cells (AID 1347099); note: nearly all actives have a fitted effect of over 50% in size; note: potency is the fitted concentration of half-maximal effect
Method in brief: (§1)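 Luminescence from CellTiter-Glo served as readout of metabolically active cells after 48 h compound exposure. Titrations: MIPE 11-point, from 0.78 nM; NPC 8-point, from 0.59 nM (final). Concentration-response curves came straight from the primary screen.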

[2] = qHTS of pediatric cancer cell lines to identify multiple opportunities for drug repurposing: Primary screen for LAN-5 cells (AID 1347100); note: potency is the fitted concentration of half-maximal effect
Method in brief: (§2)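 Cells (500-1,000/well) rested 5 h, then received compounds for 48 h; metabolically active cells were measured by CellTiter-Glo luminescence. Final concentrations spanned up to 46 µM (MIPE, 11-point) or 0.59 nM-46 µM (NPC, 8-point) in primary screens, 11-point in follow-ups.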

[3] = qHTS of pediatric cancer cell lines to identify multiple opportunities for drug repurposing: Primary screen for RD cells (AID 1347104); note: nearly all actives have a fitted effect of over 55% in size; note: potency is the fitted concentration of half-maximal effect
Method in brief: as §1

[4] = qHTS of pediatric cancer cell lines to identify multiple opportunities for drug repurposing: Primary screen for MG 63 (6-TG R) cells (AID 1347105); note: nearly all actives have a fitted effect of over 50% in size; note: potency is the fitted concentration of half-maximal effect
Method in brief: as §1

[5] = qHTS of pediatric cancer cell lines to identify multiple opportunities for drug repurposing: Primary screen for control Hh wild type fibroblast cells (AID 1347106);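 note: series mostly up to about 46 µM; a drop in luminescence marks cytotoxicity and a rise apparent proliferation; nearly all actives have a fitted effect of over 55% in size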
Method in brief: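 Viability after 48 h compound treatment at 37C, 500-1,000 cells/well, read as ATP luminescence with CellTiter-Glo. Primary screens used 11-point (MIPE, 0.78 nM-46 µM) or 8-point (NPC, 0.59 nM-46 µM) final concentrations; follow-up screens used 11-point dilutions.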

[6] = qHTS of pediatric cancer cell lines to identify multiple opportunities for drug repurposing: Primary screen for Rh18 cells (AID 1347102); note: nearly all actives have a fitted effect of over 65% in size; note: potency is the fitted concentration of half-maximal effect
Method in brief: as §2

[7] = qHTS of pediatric cancer cell lines to identify multiple opportunities for drug repurposing: Primary screen for OHS-50 cells (AID 1347103); note: nearly all actives have a fitted effect of over 40% in size; note: potency is the fitted concentration of half-maximal effect
Method in brief: as §2

[8] = qHTS of pediatric cancer cell lines to identify multiple opportunities for drug repurposing: Primary screen for BT-12 cells (AID 1347101); note: nearly all actives have a fitted effect of over 25% in size; note: potency is the fitted concentration of half-maximal effect
Method in brief: as §2

[9] = qHTS of pediatric cancer cell lines to identify multiple opportunities for drug repurposing: Primary screen for Rh30 cells (AID 1347107); note: series mostly up to about 46 µM; nearly all actives have a fitted effect of over 75% in size
Method in brief: as §2

SMILES	Potency [1]	Potency [2]	Potency [3]	Potency [4]	Potency [5]	Potency [6]	Potency [7]	Potency [8]	Potency [9]
CC(=O)N1CCN(c2ccc(OCc3nn(C)c(C)c3-c3cccc4c(CCCOc5cc(C)c(Cl)c(C)c5)c(C(=O)O)n(Cc5cccnc5)c34)cc2)CC1	18.7 µM (active)	20.9 µM (active)	18.7 µM (active)	29.6 µM (active)	inactive	–	–	–	–
CNC(=O)c1cc(Oc2ccc(NC(=O)Nc3ccc(Cl)c(C(F)(F)F)c3)c(F)c2)ccn1	13.2 µM (active)	20.9 µM (active)	16.6 µM (active)	23.5 µM (active)	inactive	23.5 µM (active)	10.9 µM (active)	–	–
CCNC(=O)[C@H]1O[C@@H](n2cnc3c(N)nc(NCCc4ccc(CCC(=O)O)cc4)nc32)[C@H](O)[C@H]1O	inactive	inactive	inactive	inactive	inactive	–	–	inactive	inactive
CN1CCc2c(n(Cc3ccc(C(=O)NO)cc3)c3ccccc23)C1	11.8 µM (active)	16.6 µM (active)	18.7 µM (active)	–	inactive	18.7 µM (active)	21.7 µM (active)	–	inactive
CN[C@@H](C)[C@H]1[C@H](O)C[C@@]2(C)[C@@H]3CC[C@H]4C(C)(C)[C@@H](NC)CC[C@@]45C[C@@]35CC[C@]12C	inactive	inactive	–	inactive	inactive	inactive	–	–	inactive
CC(C)c1c(C(=O)Nc2ccccc2)c(-c2ccccc2)c(-c2ccc(F)cc2)n1CC[C@H](O)C[C@@H](O)CC(=O)O	20.9 µM (active)	inactive	inactive	14.8 µM (active)	inactive	–	–	5.44 µM (active)	–
O=C(O)CCNc1cc(N2CCc3ccccc3CC2)nc(-c2ccccn2)n1	11.8 µM (active)	inactive	inactive	inactive	inactive	inactive	inactive	–	inactive
CON(C)C(=O)N1N=C(c2cc(F)ccc2F)S[C@]1(CCCN)c1ccccc1	inactive	–	–	–	–	–	0.001 µM (active)	–	inactive
Cc1ccc2c(=O)c3cccc(CC(=O)O)c3oc2c1C	14.8 µM (active)	–	29.6 µM (active)	23.5 µM (active)	inactive	inactive	–	inactive	inactive
O=C(Nc1ccccc1)Nc1ccc(-c2ccc(C(=O)[C@H]3CCC[C@H]3C(=O)O)cc2)cc1	inactive	inactive	–	–	inactive	–	–	–	–
O=C(Nc1cccc2c(=O)cc(-c3nn[nH]n3)oc12)c1ccc(OCCCCc2ccccc2)cc1	inactive	–	37.2 µM (active)	inactive	inactive	–	24.3 µM (active)	–	inactive
O=C1NC(=O)C(=Cc2ccc(-c3ccc(F)cc3O)o2)S1	inactive	–	–	–	–	inactive	1.72 µM (active)	–	–
CNc1nc(Nc2ccc(C(=O)N3CCOCC3)cc2OC)ncc1Cl	4.69 µM (active)	–	inactive	–	inactive	inactive	–	inactive	–
N#CC(c1ccc(Cl)cc1)c1c(Cl)cc(-n2ncc(=O)[nH]c2=O)cc1Cl (stereo not drawn)	18.7 µM (active)	–	–	14.8 µM (active)	–	–	15.3 µM (active)	21.7 µM (active)	–
Cc1cc(-c2ncc(CC(=O)Nc3ccc(-c4cnccn4)cn3)cc2C)ccn1	16.6 µM (active)	–	–	inactive	–	–	5.44 µM (active)	6.85 µM (active)	–
CCOC(=O)N1c2ccc(C(F)(F)F)cc2[C@@H](N(Cc2cc(C(F)(F)F)cc(C(F)(F)F)c2)C(=O)OC)C[C@H]1CC	inactive	–	inactive	inactive	–	–	15.3 µM (active)	–	–
CC(=O)O[C@]1(C(C)=O)CC[C@H]2[C@@H]3C=C(Cl)C4=CC(=O)[C@@H]5C[C@H]5[C@]4(C)[C@@H]3CC[C@@]21C	14.8 µM (active)	–	18.7 µM (active)	–	–	inactive	3.43 µM (active)	–	–
COc1cc([C@@H]2c3cc4c(cc3[C@@H](O[C@@H]3O[C@@H]5CO[C@@H](C)O[C@@H]5[C@H](O)[C@@H]3O)[C@H]3COC(=O)[C@H]23)OCO4)cc(OC)c1O	0.662 µM (active)	–	–	–	inactive	–	2.73 µM (active)	–	inactive
CCCC1OC2C[C@@H]3[C@H]4CCC5=CC(=O)C=C[C@]5(C)[C@H]4C(O)C[C@]3(C)[C@]2(C(=O)CO)O1 (stereo partly drawn)	20.9 µM (active)	–	inactive	inactive	–	–	–	–	–
CCOc1ccccc1N=Nc1c(C)[nH]n(-c2nc(-c3ccccc3)cs2)c1=O	1.18 µM (active)	–	–	–	–	inactive	–	inactive	–
CCC(=O)OCC(=O)[C@@]1(OC(=O)CC)[C@@H](C)C[C@@H]2[C@H]3CCC4=CC(=O)C=C[C@]4(C)[C@@]3(F)[C@@H](O)C[C@@]21C	2.35 µM (active)	–	6.62 µM (active)	–	inactive	inactive	10.9 µM (active)	6.11 µM (active)	inactive
NC1(C(=O)N[C@@H](CCO)c2ccc(Cl)cc2)CCN(c2ncnc3[nH]ccc23)CC1	1.87 µM (active)	–	–	7.43 µM (active)	inactive	2.35 µM (active)	–	–	–
COC(=O)[C@H](c1ccccc1Cl)N1CCc2sccc2C1	20.9 µM (active)	–	–	inactive	inactive	inactive	–	–	inactive
CN(C)CCN(Cc1ccc(Cl)cc1)c1ccccn1	14.8 µM (active)	–	–	inactive	inactive	inactive	–	inactive	inactive
Cc1ccc(S(=O)(=O)OCC(=O)Nc2ccc(C(=O)O)c(O)c2)cc1	18.7 µM (active)	–	–	inactive	inactive	inactive	–	inactive	–
COc1ccc(-c2oc3c(CC=C(C)C)c(O)cc(O)c3c(=O)c2O)cc1	14.8 µM (active)	–	37.2 µM (active)	–	–	inactive	–	inactive	–
CCCCc1ccc(NS(=O)(=O)c2ccc(C)c(C(=O)N3CCN(c4cccc(C)c4C)CC3)c2)cc1	23.5 µM (active)	–	33.2 µM (active)	–	inactive	–	–	–	–

Source: PubChem BioAssay (NCATS)
